Results as given in PubChem BioAssay (NCI).
Compounds without any hit were thinned out: in the full panel of roughly 79,000, 15% have a hit. Active and inactive are the calls of the source. No stated cut-off is given here; in the data, active means growth inhibition above about 70%; inactive means the rest.

Legend:
[1] = NCI Yeast Anticancer Drug Screen. Data for the rad52 strain (AID 147);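 further: 0% = growth of vehicle-treated control cultures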; details: S. cerevisiae rad52 mutant growth inhibition, active compounds read high
Outline: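 Inhibition of yeast growth, referenced to vehicle controls, was the measured output for a strain with defective DNA damage repair.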

[2] = NCI Yeast Anticancer Drug Screen. Data for the wt1 strain (AID 149);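 further: 0% = growth of vehicle-treated wt1 cultures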; details: S. cerevisiae wt1 strain (SPY 50644) growth inhibition, active compounds read high
Outline: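 wt1 yeast, compound-treated; % growth inhibition vs vehicle control.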

[3] = NCI Yeast Anticancer Drug Screen. Data for the rad50EPP+ strain (AID 151);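 further: 0% = growth of vehicle-treated control cultures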; details: S. cerevisiae rad50 mutant strain, active compounds read high
Outline: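 Genetically defined yeast (rad50EPP+, DNA damage repair alteration) is grown with compound, and inhibition of growth is expressed relative to vehicle-treated controls.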

[4] = NCI Yeast Anticancer Drug Screen. Data for the mgt1 strain (AID 153); details: S. cerevisiae mgt1 mutant growth inhibition, active compounds read high
Outline: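 In the mgt1 strain, test compounds were added and growth inhibition was determined relative to vehicle-treated controls.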

[5] = NCI Yeast Anticancer Drug Screen. Data for the rad50 strain (AID 155);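 further: 0% = growth of vehicle-only cultures of the same strain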; details: S. cerevisiae rad50 strain growth inhibition, active compounds read high
Outline: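 Genetically altered yeast (DNA repair pathway); compound treatment; growth inhibition vs vehicle ctrl.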

[6] = NCI Yeast Anticancer Drug Screen. Data for the mec2-1 strain (AID 157); details: S. cerevisiae mec2-1 strain, active compounds read high
Outline: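 Each compound was tested on mec2-1 yeast, a strain altered in DNA damage repair or cell cycle control. Growth inhibition is reported relative to vehicle.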

[7] = NCI Yeast Anticancer Drug Screen. Data for the rad14 strain (AID 159);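 further: 0% = growth of vehicle-treated control cultures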; details: S. cerevisiae rad14 strain growth inhibition, active compounds read high
Outline: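 Test compounds were applied to a repair-deficient yeast strain. Its growth was then compared with that of cultures given vehicle alone, and inhibition was expressed relative to those controls.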

[8] = NCI Yeast Anticancer Drug Screen. Data for the sgs1 mgt1 strain (AID 161);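 further: 0% = growth of cultures given vehicle only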; details: S. cerevisiae sgs1 mgt1 strain, active compounds read high
Outline: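 Inhibition of yeast growth, normalised to vehicle-treated controls, is reported for a strain bearing genetic alterations in DNA damage repair.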

[9] = NCI Yeast Anticancer Drug Screen. Data for the CLN2oe strain (AID 163);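 further: 0% = growth of vehicle-only control cultures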; details: S. cerevisiae CLN2oe strain, active compounds read high
Outline: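 First, the altered yeast strain was treated with each compound; second, its growth was measured; finally, inhibition was derived by comparison with vehicle controls.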

[10] = NCI Yeast Anticancer Drug Screen. Data for the cln2 rad14 strain (AID 165);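 further: 0% = growth equal to vehicle treated cultures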; details: S. cerevisiae cln2 rad14 strain, active compounds read high
Outline: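 Test compounds were added to cln2 rad14 yeast cultures; inhibition of growth was then determined by comparison with vehicle treatment.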

[11] = NCI Yeast Anticancer Drug Screen. Data for the bub3 strain (AID 167); details: S. cerevisiae bub3 mutant strain, active compounds read high
Outline: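 Yeast carrying a defined mutation is treated with each compound, and growth is compared with that of vehicle-exposed cells to give inhibition.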

[12] = NCI Yeast Anticancer Drug Screen. Data for the wt2 strain (AID 169);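 further: 0% = growth of vehicle-treated yeast cultures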; details: S. cerevisiae wt2 strain growth inhibition, active compounds read high
Outline: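 The panel's yeast strains carry defined changes in DNA repair or cell cycle genes. Each strain is grown with compound, and growth loss is scored relative to vehicle.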

[13] = NCI Yeast Anticancer Drug Screen. Data for the mlh1 strain (AID 171);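 further: 0% = growth of vehicle-treated control cultures of the same strain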; details: S. cerevisiae mlh1 strain growth inhibition, active compounds read high
Outline: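 Inhibition values reflect reduced yeast growth in the presence of compound, referenced to vehicle controls, using a strain chosen for its alteration in DNA repair or cell cycle control.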

[14] = NCI Yeast Anticancer Drug Screen. Data for the sgs1 strain (AID 173);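 further: 0% = growth of vehicle-only control cultures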; details: S. cerevisiae sgs1 mutant, active compounds read high
Outline: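 Vehicle-treated cultures served as reference for growth inhibition of a yeast strain altered in DNA damage repair or cell cycle control after compound exposure.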

[15] = NCI Yeast Anticancer Drug Screen. Data for the mlh1 rad18 strain (AID 175); details: S. cerevisiae mlh1 rad18 strain growth inhibition, active compounds read high
Outline: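 Inhibition values reflect reduced growth of mutant yeast versus vehicle-treated controls following compound exposure; the mutations affect DNA damage repair.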

[16] = NCI Yeast Anticancer Drug Screen. Data for the rad18 strain (AID 177); details: S. cerevisiae rad18 mutant growth inhibition, active compounds read high
Outline: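 Steps: expose repair-mutant yeast to compound; measure growth; express as inhibition relative to vehicle control.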

[17] = at 5.0 µM (retest, dose inferred, filed as 0.5)
[18] = at 50.0 µM (retest, dose inferred, filed as 5.0)

Measured: growth inhibition

O=C(O)/C=C\C(=O)Nc1ccc2c(c1)Cc1cc(Cl)ccc1-2
active: [3]; at 100.0 µM 81% | [10]; at 50.0 µM 80.3% | [16]; at 100.0 µM 80%
inactive: [1]; at 1.2 µM -3% | [1]; at 3.7 µM -3% | [1]; at 11.0 µM -3% | [1]; at 33.0 µM 2% | [1]; at 100.0 µM 19% | [2]; at 1.2 µM -3% | [2]; at 3.7 µM -3% | [2]; at 11.0 µM -6% | [2]; at 33.0 µM -5% | [2]; at 100.0 µM 0% | [3]; at 1.2 µM -3% | [3]; at 3.7 µM 8% | [3]; at 11.0 µM 14% | [3]; at 33.0 µM 28% | [4]; at 1.2 µM -3% | [4]; at 3.7 µM -5% | [4]; at 11.0 µM -1% | [4]; at 33.0 µM -4% | [4]; at 100.0 µM 22% | [5]; at 1.2 µM -3% | [5]; at 3.7 µM -4% | [5]; [17] 12% | [5]; at 11.0 µM -2% | [5]; at 33.0 µM 1% | [5]; [18] 7% | [5]; at 50.0 µM -6.3% | [5]; at 100.0 µM 19% | [6]; at 1.2 µM -4% | [6]; at 3.7 µM -1% | [6]; [17] -1% | [6]; at 11.0 µM -2% | [6]; at 33.0 µM 1% | [6]; [18] -4% | [6]; at 50.0 µM 1.65% | [6]; at 100.0 µM 10% | [7]; at 1.2 µM -3% | [7]; at 3.7 µM -4% | [7]; at 11.0 µM -3% | [7]; at 33.0 µM 4% | [7]; at 100.0 µM 29% | [8]; [17] -1% | [8]; [18] 33% | [8]; at 50.0 µM 34.1% | [9]; at 1.2 µM -4% | [9]; at 3.7 µM -7% | [9]; at 11.0 µM -11% | [9]; at 33.0 µM -13% | [9]; at 100.0 µM -3% | [10]; [17] -5% | [10]; [18] 15% | [11]; at 1.2 µM -4% | [11]; at 3.7 µM -5% | [11]; [17] -4% | [11]; at 11.0 µM -7% | [11]; at 33.0 µM -7% | [11]; [18] -7% | [11]; at 50.0 µM 11.9% | [11]; at 100.0 µM -1% | [12]; at 1.2 µM -3% | [12]; at 3.7 µM -3% | [12]; at 11.0 µM -5% | [12]; at 33.0 µM -3% | [12]; at 100.0 µM 11% | [13]; at 1.2 µM -2% | [13]; at 3.7 µM -1% | [13]; at 11.0 µM 1% | [13]; at 33.0 µM 4% | [13]; at 100.0 µM 27% | [14]; at 1.2 µM -2% | [14]; at 3.7 µM 0% | [14]; at 11.0 µM 4% | [14]; at 33.0 µM 10% | [14]; at 100.0 µM 50% | [15]; [17] 2% | [15]; [18] 59% | [15]; at 50.0 µM 54.1% | [16]; at 1.2 µM 0% | [16]; at 3.7 µM 5% | [16]; at 11.0 µM 18% | [16]; at 33.0 µM 34%

CC(C)OC(=O)NNc1c(Cl)cc(Cl)cc1Cl
inactive: [1]; at 1.2 µM -2% | [1]; at 3.7 µM -2% | [1]; at 11.0 µM 2% | [1]; at 33.0 µM 6% | [1]; at 100.0 µM 5% | [2]; at 1.2 µM -2% | [2]; at 3.7 µM -3% | [2]; at 11.0 µM -4% | [2]; at 33.0 µM -3% | [2]; at 100.0 µM -5% | [3]; at 1.2 µM 10% | [3]; at 3.7 µM 31% | [3]; at 11.0 µM 49% | [4]; at 1.2 µM -2% | [4]; at 3.7 µM -2% | [4]; at 11.0 µM 2% | [4]; at 33.0 µM 8% | [4]; at 100.0 µM 5% | [5]; at 1.2 µM -2% | [5]; at 3.7 µM 7% | [5]; [17] 18% | [5]; at 11.0 µM 18% | [5]; at 33.0 µM 16% | [5]; [18] 28% | [5]; at 50.0 µM 2.75% | [5]; at 100.0 µM 13% | [6]; at 1.2 µM -3% | [6]; at 3.7 µM -3% | [6]; [17] 0% | [6]; at 11.0 µM 0% | [6]; at 33.0 µM 1% | [6]; [18] 10% | [6]; at 50.0 µM 3.15% | [6]; at 100.0 µM 0% | [7]; at 1.2 µM -4% | [7]; at 3.7 µM -2% | [7]; at 11.0 µM 2% | [7]; at 33.0 µM 7% | [7]; at 100.0 µM 7% | [8]; [17] 4% | [8]; [18] 24% | [8]; at 50.0 µM 15.2% | [9]; at 1.2 µM 1% | [9]; at 3.7 µM 5% | [9]; at 11.0 µM 14% | [9]; at 33.0 µM 19% | [9]; at 100.0 µM 18% | [10]; [17] 14% | [10]; [18] 21% | [10]; at 50.0 µM 12.3% | [11]; at 1.2 µM 26% | [11]; at 3.7 µM 38% | [11]; [17] 36% | [11]; at 11.0 µM 58% | [12]; at 1.2 µM 2% | [12]; at 3.7 µM 3% | [12]; at 11.0 µM 2% | [12]; at 33.0 µM 9% | [12]; at 100.0 µM 17% | [13]; at 1.2 µM -2% | [13]; at 3.7 µM -1% | [13]; at 11.0 µM 4% | [13]; at 33.0 µM 8% | [13]; at 100.0 µM 8% | [14]; at 1.2 µM -3% | [14]; at 3.7 µM -2% | [14]; at 11.0 µM 0% | [14]; at 33.0 µM 8% | [14]; at 100.0 µM 9% | [15]; [17] 10% | [15]; [18] 38% | [15]; at 50.0 µM 24.9% | [16]; at 1.2 µM 0% | [16]; at 3.7 µM 15% | [16]; at 11.0 µM 33% | [16]; at 33.0 µM 40% | [16]; at 100.0 µM 27%
active: [3]; at 33.0 µM 74% | [3]; at 100.0 µM 79% | [11]; at 33.0 µM 76% | [11]; [18] 82% | [11]; at 50.0 µM 93.2% | [11]; at 100.0 µM 81%

COc1cc(C2C3=C(COC3=O)Oc3cc4c(cc32)OCO4)cc(OC)c1O (stereo unspecified)
inactive: [2]; at 1.2 µM 1% | [2]; at 3.7 µM 2% | [2]; at 11.0 µM 3% | [2]; at 33.0 µM 6% | [2]; at 100.0 µM 8% | [3]; at 1.2 µM -2% | [3]; at 3.7 µM 0% | [3]; at 11.0 µM 1% | [3]; at 33.0 µM -3% | [3]; at 100.0 µM 0% | [4]; at 1.2 µM 0% | [4]; at 3.7 µM -2% | [4]; at 11.0 µM 15% | [4]; at 33.0 µM -2% | [4]; at 100.0 µM 7% | [5]; [17] 14% | [6]; at 1.2 µM 12% | [6]; at 3.7 µM 7%
active: [1]; at 1.2 µM 90% | [1]; at 3.7 µM 86% | [1]; at 11.0 µM 93% | [1]; at 33.0 µM 93% | [1]; at 100.0 µM 94% | [5]; at 1.2 µM 88% | [5]; at 3.7 µM 88% | [5]; at 11.0 µM 92% | [5]; at 33.0 µM 92% | [5]; [18] 97% | [5]; at 50.0 µM 70% | [5]; at 100.0 µM 93%
